A selection: hits, their analogues and other compounds. The true share with any hit is near 19%.
SW480 rerep: A quantitative high throughput screen for small molecules that induce DNA re-replication in SW480 colon adenocarcinoma cells; SW480 DNA re-replication, Hoechst DNA content imaging, 48 h; Potency, µM (titrated, usually from 46.1 µM), most hits filed as activators; 340,000 tested, 1.8% active; AID 624297, 2012; also: nearly all actives have a fitted effect of over 55% in size
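DNA re-replication was detected as more nuclei of elevated Hoechst intensity after 48 hr exposure to compound (23 nL pinned per well of 250 cells).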
DT40 TDP1 CPT: qHTS for Inhibitors of human tyrosyl-DNA phosphodiesterase 1 (TDP1): qHTS in cells in presence of CPT. chicken DT40 Tdp1-/-;hTDP1 cells + 20 nM CPT, ATP luminescence, 48 h. Potency, µM (doses to about 46.2 µM), most hits filed as inhibitors. 420,000 tested, 12% active; also: nearly all actives have a fitted effect of over 55% in size
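Chicken DT40 Tdp1-/- cells stably complemented with human TDP1 were seeded at 400 cells/well in medium containing 20 nM camptothecin, exposed to pin-transferred compounds, and grown at 37 °C for at least 48 hr. Viability was read as ATP luminescence.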
IL-1B inflam inh: qHTS for Inhibitors of Inflammasome Signaling: IL-1-beta AlphaLISA Primary Screen; THP-1 LPS/ATP IL-1B secretion, AlphaLISA, 16 h; active compounds read low; activity change, % at 57.5 µM; 360,000 tested, 4.7% active; AID 743279, 2014; in the data active = activity change below about -50%; inconclusive = mostly about -30% to -49%
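THP-1 cells pretreated 1 hr with compounds (up to 57.5 uM final), then stimulated with LPS (250 ng/mL final) plus ATP (1.25 mM final); secreted IL-1B measured by AlphaLISA after 16 hr, decreased signal indicating inhibition.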
BCR signal inh: qHTS Assay to Find Inhibitors of Chronic Active B-Cell Receptor Signaling | Potency, µM (doses to about 46.1 µM), hits mostly inhibitors | ABC-DLBCL IkBa-CBG/CBR reporter, luminescence ratio, 4 h | 340,000 tested, 0.05% active; active = well fitted inhibition curve with a large enough effect in the signal ratio, with a control signal flat, not every such curve was filed as active; inconclusive = small, poorly fitted or top-dose-only effect, or effect the other way, or a change in a side signal; the % refers to the signal ratio
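Compounds up to 46 uM were incubated four hours with TMD8 cells whose green CBG68 luciferase is fused to IkappaBalpha; red CBR luminescence normalised the signal, and concentration-effect curves were fitted to fusion, red and ratio data.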
MCF10A rerep: A quantitative high throughput screen for small molecules that induce DNA re-replication in MCF 10a normal breast cells. MCF 10A DNA re-replication, Hoechst nuclear intensity, 48 h. AID 624296, 2012. 350,000 tested, 2.9% active. Potency, µM (highest dose often 46.1 µM), usual class: activators; also: nearly all actives have a fitted effect of over 50% in size
DT40 TDP1 no CPT: qHTS for Inhibitors of human tyrosyl-DNA phosphodiesterase 1 (TDP1): qHTS in cells in absence of CPT; Potency, µM (series often up to 46.2 µM), usual class: inhibitors; AID 686978, 2013; 420,000 tested, 15% active; DT40 Tdp1-/- hTDP1 cells, no CPT, ATP luminescence, 48 h; also: nearly all actives have a fitted effect of over 55% in size
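Luminescent ATP content (CellTiter-Glo) served as the growth readout. Knockout chicken DT40 cells expressing human TDP1 were exposed to compounds without camptothecin for a minimum 48 hr at 37 °C.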
Each line names hits and unclear results; the compound was inactive in the other large screens. Unless noted, calls follow the shape of the dose curve; as a rule, active = well fitted curve in the direction sought with a large enough effect; inconclusive = small, poorly fitted or top-dose-only effect, or another doubt; inactive = no such curve, though single readings can be large; an effect the other way counts as inactive or inconclusive.

CCC(=O)N1c2ccc(S(=O)(=O)CCC(=O)N3CCN(c4ccccc4F)CC3)cc2CC1C (centres undefined)	DT40 TDP1 CPT inconclusive, DT40 TDP1 no CPT 16µM
Cc1ccc(C)c(NS(=O)(=O)c2ccc(-n3cccn3)cc2)c1	DT40 TDP1 no CPT inconclusive (no result: SW480 rerep, BCR signal inh, MCF10A rerep)
CC(C)N1CC2(CC(c3ccccc3F)=NO2)CN1C(=O)c1ccc(C(C)(C)C)cc1 (centres undefined)	DT40 TDP1 CPT 23.1µM, DT40 TDP1 no CPT 10.3µM (no result: SW480 rerep, BCR signal inh, MCF10A rerep)
COc1cccc(CNC(=O)CN2C(=O)N(c3c(C)cccc3C)S(=O)(=O)c3ccccc32)c1OC	DT40 TDP1 CPT 16µM, DT40 TDP1 no CPT 16µM (no result: SW480 rerep, IL-1B inflam inh, MCF10A rerep)
COc1cc2c3nnc(-c4ccc(F)cc4)c-3cn(Cc3ccccc3)c2cc1OC	SW480 rerep inconclusive, DT40 TDP1 CPT 3.3µM, IL-1B inflam inh -95, BCR signal inh inconclusive, MCF10A rerep inconclusive, DT40 TDP1 no CPT 5.2µM
CC[C@]12c3[nH]c4cc(-c5ccco5)ccc4c3CCN1C(=O)[C@@H](CC(=O)NC/C=C(\C)CCC=C(C)C)C[C@@H]2C(=O)N1CCN(C(=O)C2CC2)CC1	DT40 TDP1 CPT inconclusive, IL-1B inflam inh inconclusive, MCF10A rerep inconclusive, DT40 TDP1 no CPT inconclusive
COc1ccccc1Nc1ccc(NS(=O)(=O)c2ccc(C(C)=O)cc2)cc1	BCR signal inh inconclusive, DT40 TDP1 no CPT 16µM
Cc1nc(NCCc2ccc(O)cc2)c2nnn(Cc3ccccc3)c2n1	DT40 TDP1 CPT inconclusive, BCR signal inh inconclusive, MCF10A rerep inconclusive, DT40 TDP1 no CPT 15µM
Cc1nc(Nc2ccccc2Br)c2nnn(Cc3ccccc3)c2n1	DT40 TDP1 CPT inconclusive, DT40 TDP1 no CPT inconclusive
CC(C)Cn1c(SCC(=O)N2CCN(S(=O)(=O)c3ccccc3)CC2)nc2ccccc21	DT40 TDP1 CPT 18µM, IL-1B inflam inh -52, BCR signal inh inconclusive, DT40 TDP1 no CPT inconclusive
CC(C)(C)OC(=O)N1CCC(C(=O)Nc2ccc3c(c2)CCC3)CC1	DT40 TDP1 CPT inconclusive, MCF10A rerep inconclusive, DT40 TDP1 no CPT inconclusive
CC(C)(C)OC(=O)N1CCC(c2c(C(=O)NCc3cccs3)cnn2-c2cccc(F)c2)CC1	DT40 TDP1 CPT inconclusive, DT40 TDP1 no CPT 16µM (no result: SW480 rerep, IL-1B inflam inh, BCR signal inh, MCF10A rerep)
CCOC(=O)C(NC(=O)c1cccc(Cl)c1)(OCc1ccc(F)cc1)C(F)(F)F (centres undefined)	DT40 TDP1 CPT inconclusive, IL-1B inflam inh -100, DT40 TDP1 no CPT inconclusive
Cn1c(SCC(=O)N2CCN(S(=O)(=O)c3ccccc3)CC2)nc2ccccc21	DT40 TDP1 no CPT inconclusive
O=C(NCC(=O)N1CCN(S(=O)(=O)c2ccccc2C(F)(F)F)CC1)c1sc2ccccc2c1Cl	DT40 TDP1 CPT inconclusive, DT40 TDP1 no CPT 12µM
Cc1cccc(C)c1NC(=O)CN(C)C(=O)c1ccccc1OCc1ccc(F)cc1	none
S=C(Nc1cccc(Cl)c1)Nc1cccc2cnccc12	DT40 TDP1 CPT 16µM, IL-1B inflam inh inconclusive, BCR signal inh inconclusive, MCF10A rerep inconclusive, DT40 TDP1 no CPT 18µM
COc1cccc(C(=O)c2cn(CC(=O)Nc3cccc(Cl)c3C)c3nc(C)ccc3c2=O)c1	none (no result: SW480 rerep, IL-1B inflam inh, BCR signal inh, MCF10A rerep)
CC(C)Oc1cc(NC(=O)CS(=O)CC(=O)Nc2cccc(C(F)(F)F)c2)c(Cl)cc1Cl (centres undefined)	DT40 TDP1 CPT 20.6µM, IL-1B inflam inh -63.5, DT40 TDP1 no CPT 16.4µM
Cc1ccc2oc3nc(C)c(C(=O)Nc4cccc(C(F)(F)F)c4)cc3c(=O)c2c1	DT40 TDP1 no CPT inconclusive
Cc1cc(Sc2nc(N)ncc2[N+](=O)[O-])ncn1	SW480 rerep inconclusive, DT40 TDP1 CPT 0.73µM, IL-1B inflam inh -109, BCR signal inh inconclusive, MCF10A rerep inconclusive, DT40 TDP1 no CPT 1.3µM
CCc1ccc(N(C(=O)c2snc(C(N)=O)c2N)C(C(=O)NC2CCCC2)c2ccncc2)cc1 (centres undefined)	DT40 TDP1 CPT inconclusive, MCF10A rerep inconclusive, DT40 TDP1 no CPT inconclusive
COc1ccccc1NC(=O)c1ccccc1NC(=O)c1ccccn1	DT40 TDP1 CPT inconclusive, BCR signal inh inconclusive, MCF10A rerep inconclusive, DT40 TDP1 no CPT inconclusive
COc1cccc(NC(=O)CSc2nnnn2C2CCCCC2)c1	BCR signal inh inconclusive, DT40 TDP1 no CPT inconclusive
Cc1nc2c(nc1C)C(=O)c1ccccc1C2=O	SW480 rerep 13µM, DT40 TDP1 CPT 3.7µM, MCF10A rerep 5.8µM, DT40 TDP1 no CPT 4.6µM (no result: BCR signal inh)
COc1ccccc1CN(Cc1cc2cc3c(cc2[nH]c1=O)OCCO3)Cc1nnnn1Cc1ccco1	DT40 TDP1 CPT 26µM, BCR signal inh inconclusive, DT40 TDP1 no CPT inconclusive
CCCC1C(=O)Nc2ccccc2N1C(=O)c1cccc(C)c1 (centres undefined)	none

Assay outcomes deposited in PubChem BioAssay by National Center for Advancing Translational Sciences (NCATS).
